In PubChem BioAssay (NCI) one finds growth data, which are given here for eight molecules.

SMILES strings stand for the structures. About 83,000 compounds went through this panel and 20% of them were active in at least one assay; those are over-represented in the sample as a whole.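 Growth was measured after 48 h exposure to one concentration of compound in 96-well plates. Values under 10 count as active.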 Unmarked numbers belong to inactive results. The source made the active and inactive calls.

Some test systems named below: NCI-H23 lung; NCI-H226 lung; NCI-H322M lung; HOP-62 NSCLC; NCI-H460 lung; HOP-92 NSCLC; NCI-H522 lung; A549/ATCC NSCLC; 786-0 renal; COLO 205 colon; DU-145 prostate; K-562 leukemia; MALME-3M melanoma; MDA-MB-231 breast; RXF 393 renal; SF-268 CNS; SF-295 CNS; SF-539 CNS; UACC-257 melanoma; M14 melanoma.
What all share (experiment): NCI-60 one-dose screen, 48 h (100 = growth as untreated, 0 = no growth, -100 = all killed)
Common to all, as to settings: 10 µM unless noted

Turning to `CCCCCCCCCCCCCCCCCCNC(=O)[C@H]1CSC(c2ccc(OC)c(F)c2)N1` (stereo not given in full), the growth in the assay on NCI-H23 lung was 36.9%; with NCI-H226 lung, -68% (active); in the assay with NCI-H322M lung, 38.4%; in the assay on HOP-62 NSCLC it was -82.9% (active); in the assay on NCI-H460 lung, -67.8% (active); with HOP-92 NSCLC, 37.8%. Further, the growth with NCI-H522 lung is 56.7%; with A549/ATCC NSCLC it was 20.9%; in the assay with 786-0 renal it was 22.8%; in the assay with COLO 205 colon it was 102%; with DU-145 prostate it was 67.1%; in the assay with K-562 leukemia, 0.509% (active). Further, the growth is -57.4% (active) in the assay on MALME-3M melanoma; -42.8% (active) in the assay on MDA-MB-231 breast; -34% (active) with RXF 393 renal; -61% (active) in the assay with SF-268 CNS; 87.5% in the assay on SF-295 CNS; -15.1% (active) with SF-539 CNS. For the same molecule, the growth with UACC-257 melanoma was 70.3%; in the assay with M14 melanoma, -76.7% (active).

Regarding `COc1ccc(OCC(=O)Nc2ccc(-c3nc4ccccc4s3)cc2C)cc1`, the growth in the assay with NCI-H23 lung was 69.3%; with NCI-H226 lung, 51%; in the assay with NCI-H322M lung, 94.7%; in the assay on HOP-62 NSCLC, 89.5%; in the assay on NCI-H460 lung, 95.5%; in the assay on HOP-92 NSCLC, 68.4%. The growth in the assay on NCI-H522 lung is 61.6%; in the assay on A549/ATCC NSCLC it was 86.2%; with 786-0 renal it was 88.8%; in the assay on COLO 205 colon, 120%; in the assay with DU-145 prostate it was 110%; in the assay with K-562 leukemia, 59.5%. Moreover, the growth in the assay with MALME-3M melanoma was 100%; with MDA-MB-231 breast, 85.7%; in the assay with RXF 393 renal it was 115%; in the assay with SF-268 CNS, 94.3%; with SF-295 CNS, 99.8%; in the assay on SF-539 CNS it was 89.6%. Also, the growth was 109% in the assay with UACC-257 melanoma and 89.9% in the assay on M14 melanoma.

For `CCN(CC)CC(O)CNc1c2ccc([N+](=O)[O-])cc2nc2cc(OC)c(OC)cc12` (stereo not given), the growth with NCI-H23 lung is -27.2% (active); in the assay with NCI-H226 lung, -39.1% (active); in the assay on NCI-H322M lung it was -43.5% (active); in the assay on HOP-62 NSCLC, -51% (active); with NCI-H460 lung, -49.6% (active); in the assay on HOP-92 NSCLC, -57.4% (active). Also, the growth is -65.6% (active) with NCI-H522 lung; -22% (active) with A549/ATCC NSCLC; -8.36% (active) in the assay on 786-0 renal; -71% (active) with COLO 205 colon; -29.9% (active) in the assay on DU-145 prostate; 3.2% (active) in the assay on K-562 leukemia. Also, the growth with MALME-3M melanoma is -82% (active); in the assay with MDA-MB-231 breast, -71.9% (active); with RXF 393 renal, -43.4% (active); with SF-268 CNS it was -35.2% (active); in the assay with SF-295 CNS, -8.54% (active); in the assay on SF-539 CNS, -35.7% (active). Also, the growth in the assay with UACC-257 melanoma is -33.5% (active); with M14 melanoma, -56.7% (active).

As to `CCOC(=S)SCc1ccc(Cl)cc1`, the growth in the assay with NCI-H23 lung is 111%; in the assay with NCI-H226 lung, 101%; in the assay with NCI-H322M lung, 102%; in the assay on HOP-62 NSCLC, 101%; with NCI-H460 lung it was 110%; with HOP-92 NSCLC, 49.3%. In addition, the growth in the assay on NCI-H522 lung was 87.2%; with A549/ATCC NSCLC, 80.4%; with 786-0 renal it was 98%; in the assay with COLO 205 colon it was 145%; with DU-145 prostate it was 106%; with K-562 leukemia it was 110%. The growth in the assay with MALME-3M melanoma was 107%; with MDA-MB-231 breast, 85.4%; with RXF 393 renal, 87.6%; in the assay with SF-268 CNS it was 106%; in the assay with SF-295 CNS it was 89.4%; in the assay with SF-539 CNS, 114%. For the same molecule, the growth with UACC-257 melanoma was 100%; with M14 melanoma it was 99.1%.

For the molecule `Oc1ccccc1N=Cc1c(O)ccc2ccccc12`, the growth in the assay with NCI-H23 lung is 88.2%; in the assay on NCI-H226 lung, 87.3%; in the assay with NCI-H322M lung, 82.6%; with HOP-62 NSCLC, 83.7%; in the assay on NCI-H460 lung, 81.3%; in the assay on HOP-92 NSCLC it was 58.3%. Besides, the growth in the assay on NCI-H522 lung was 81%; in the assay with A549/ATCC NSCLC, 95.4%; with 786-0 renal, 86.2%; with COLO 205 colon, 108%; with DU-145 prostate, 82.3%; in the assay with K-562 leukemia it was 80.3%. The growth in the assay on MALME-3M melanoma was 82.9%; in the assay on MDA-MB-231 breast, 57%; in the assay with RXF 393 renal it was 79.2%; in the assay with SF-268 CNS, 78.4%; in the assay on SF-295 CNS, 53.9%; in the assay on SF-539 CNS, 80%. Moreover, the growth was 93.2% with UACC-257 melanoma and 62.7% in the assay with M14 melanoma.

For the molecule `Brc1cccc(-c2cc(-c3ccc4c(c3)OCCO4)[nH]n2)c1`, the growth was 42.5% [25 µM] with NCI-H23 lung; 25.2% [25 µM] in the assay with NCI-H226 lung; 46.2% [25 µM] in the assay with NCI-H322M lung; 20.4% [25 µM] in the assay with HOP-62 NSCLC; 10.3% [25 µM] in the assay with NCI-H460 lung; 62.8% [25 µM] with HOP-92 NSCLC. Moreover, the growth in the assay with NCI-H522 lung is -5.75% [25 µM] (active); in the assay on A549/ATCC NSCLC, 25.7% [25 µM]; with 786-0 renal it was 40.8% [25 µM]; with COLO 205 colon, -24.5% [25 µM] (active); with DU-145 prostate it was 21% [25 µM]; in the assay on K-562 leukemia, 14.7% [25 µM]. The growth was 49.1% [25 µM] with MALME-3M melanoma; 33.4% [25 µM] with MDA-MB-231 breast; -18.6% [25 µM] (active) with RXF 393 renal; 50.5% [25 µM] in the assay with SF-268 CNS; 0.112% [25 µM] (active) in the assay on SF-295 CNS; -14.1% [25 µM] (active) in the assay with SF-539 CNS. Moreover, the growth was 62.4% [25 µM] in the assay with UACC-257 melanoma and 20.9% [25 µM] in the assay with M14 melanoma.

In the case of `COc1cc(/C=C2\CN(C(=O)CCN3CCC(=NO)CC3)C/C(=C\c3cc(OC)c(OC)c(OC)c3)C2=O)cc(OC)c1OC`, the growth in the assay on NCI-H23 lung was -21.9% (active); in the assay with NCI-H226 lung, -6.36% (active); with NCI-H322M lung, -89.2% (active); in the assay with HOP-62 NSCLC, -47.2% (active); in the assay with NCI-H460 lung, -64% (active); in the assay on HOP-92 NSCLC it was -49.2% (active). Moreover, the growth in the assay on NCI-H522 lung is -74.7% (active); in the assay with A549/ATCC NSCLC, 2.51% (active); with 786-0 renal, -38.6% (active); in the assay with COLO 205 colon, -85.8% (active); in the assay on DU-145 prostate it was -94% (active); in the assay with K-562 leukemia, 6.55% (active). In addition, the growth with MALME-3M melanoma is -50.4% (active); with MDA-MB-231 breast, -73.5% (active); with RXF 393 renal it was -85.1% (active); in the assay with SF-268 CNS, -73% (active); with SF-295 CNS it was -75.4% (active); in the assay with SF-539 CNS, -60.5% (active). Further, the values for the growth in the assay with UACC-257 melanoma and in the assay with M14 melanoma were -16.9% (active) and -46.6% (active), respectively.

Consider `Cc1ccc(-c2nc(/C=N/Nc3cc(C)nc4ccc(Cl)cc34)c(C)o2)cc1`, for which the growth with NCI-H23 lung is 44.5%; with NCI-H226 lung, 81.3%; in the assay on NCI-H322M lung, -82.5% (active); in the assay on HOP-62 NSCLC it was 74.9%; in the assay on NCI-H460 lung, -77.2% (active); in the assay on HOP-92 NSCLC, 29.9%. The growth in the assay with NCI-H522 lung was -69.5% (active); in the assay on A549/ATCC NSCLC, -47.4% (active); in the assay with 786-0 renal, -93.2% (active); in the assay with COLO 205 colon, -86% (active); in the assay on DU-145 prostate, 3.19% (active); with K-562 leukemia, -10.9% (active). Also, the growth was -74.6% (active) in the assay with MALME-3M melanoma; -83.9% (active) with MDA-MB-231 breast; -84.9% (active) in the assay on RXF 393 renal; -52.7% (active) with SF-268 CNS; 17.1% in the assay with SF-295 CNS; -77.7% (active) with SF-539 CNS. Besides, the growth is 107% in the assay with UACC-257 melanoma and -14.2% (active) in the assay on M14 melanoma.
